Binding signal data for eight sequences are collected here from publication PMC7862700, “An all-to-all approach to the identification of sequence-specific readers for epigenetic DNA modifications on cytosine”.

Common to all, as to experiment: DAPPL (digital affinity profiling via proximity ligation, sequencing); 10 mM Tris-HCl pH 7.5, 50 mM NaCl, 1 mM DTT, 4% glycerol, room temperature, 30 min; GST-TFs on glutathione beads, 16-mer random dsDNA library, 0.1% formaldehyde crosslink after washing; high values mean tight binding
For assay [1], the target named is T1, FEV (Homo sapiens, UniProt Q99581 1-238).
T1 sequence: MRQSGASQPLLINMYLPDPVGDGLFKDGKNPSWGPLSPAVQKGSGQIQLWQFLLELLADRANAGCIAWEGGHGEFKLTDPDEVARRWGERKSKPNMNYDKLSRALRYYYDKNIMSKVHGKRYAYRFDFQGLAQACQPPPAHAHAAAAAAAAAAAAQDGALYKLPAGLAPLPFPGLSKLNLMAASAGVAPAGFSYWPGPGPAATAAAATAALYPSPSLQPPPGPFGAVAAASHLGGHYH
The following applies: protein: recombinant; tags: N-terminal GST; dsDNA, one strand shown. In a few lines:
(§1)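 Human transcription factors were made in yeast as GST fusions, captured on glutathione beads and barcoded with DNA. With a tag-only sample included, the pool was incubated with 200 nmole of a random double-stranded 16-mer DNA library in Tris/NaCl/DTT/glycerol buffer at room temperature for 30 min, then crosslinked with 0.1% formaldehyde after washing, ligated by proximity, amplified and sequenced. For binding signal, each hexamer's read frequency for a factor is divided by its frequency for the tag-only sample.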

Assay [2] concerns the target ETV5 (Homo sapiens, UniProt P41161 1-510). The following applies: protein: recombinant; tags: N-terminal GST; dsDNA, one strand shown. In a few lines: as §1
Assay [3] concerns the target HSF1 (Homo sapiens, UniProt Q00613 1-529). The following applies: protein: recombinant; tags: N-terminal GST; chain copies: 3; dsDNA, one strand shown. In a few lines:
as §1

Assay [4] deals with T2, SPIC (Homo sapiens, UniProt Q8N5J4 1-248).
T2 sequence: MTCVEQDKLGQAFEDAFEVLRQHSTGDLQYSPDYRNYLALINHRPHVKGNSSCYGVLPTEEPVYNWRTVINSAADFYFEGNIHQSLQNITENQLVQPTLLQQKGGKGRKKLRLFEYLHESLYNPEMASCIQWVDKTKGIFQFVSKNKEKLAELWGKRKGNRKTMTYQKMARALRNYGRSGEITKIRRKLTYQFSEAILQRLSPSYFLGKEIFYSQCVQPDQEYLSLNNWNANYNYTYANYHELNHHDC
Conditions: protein: recombinant; tags: N-terminal GST; dsDNA, one strand shown. In outline: as §1

For assay [5], the target named is ELF4 (Homo sapiens, UniProt Q99607 1-663). The following applies: protein: recombinant; tags: N-terminal GST; dsDNA, one strand shown. In outline: as §1
For assay [6], the target named is T3, ELK4 (Homo sapiens, UniProt P28324-2 1-405).
T3 sequence: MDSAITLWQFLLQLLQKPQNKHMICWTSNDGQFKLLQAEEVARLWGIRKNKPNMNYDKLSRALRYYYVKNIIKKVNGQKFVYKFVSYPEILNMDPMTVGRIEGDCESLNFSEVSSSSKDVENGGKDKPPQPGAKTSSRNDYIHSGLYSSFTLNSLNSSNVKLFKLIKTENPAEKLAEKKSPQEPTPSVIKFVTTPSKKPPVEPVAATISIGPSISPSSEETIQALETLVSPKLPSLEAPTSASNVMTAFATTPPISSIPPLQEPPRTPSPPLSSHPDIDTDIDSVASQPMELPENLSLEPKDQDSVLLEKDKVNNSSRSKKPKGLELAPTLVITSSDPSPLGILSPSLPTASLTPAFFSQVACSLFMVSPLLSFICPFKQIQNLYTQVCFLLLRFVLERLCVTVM
Conditions: protein: recombinant; tags: N-terminal GST; dsDNA, one strand shown. In a few lines: as §1

Assay [7] has as its target T4, ETV2 (Homo sapiens, UniProt O00321 1-342).
T4 sequence: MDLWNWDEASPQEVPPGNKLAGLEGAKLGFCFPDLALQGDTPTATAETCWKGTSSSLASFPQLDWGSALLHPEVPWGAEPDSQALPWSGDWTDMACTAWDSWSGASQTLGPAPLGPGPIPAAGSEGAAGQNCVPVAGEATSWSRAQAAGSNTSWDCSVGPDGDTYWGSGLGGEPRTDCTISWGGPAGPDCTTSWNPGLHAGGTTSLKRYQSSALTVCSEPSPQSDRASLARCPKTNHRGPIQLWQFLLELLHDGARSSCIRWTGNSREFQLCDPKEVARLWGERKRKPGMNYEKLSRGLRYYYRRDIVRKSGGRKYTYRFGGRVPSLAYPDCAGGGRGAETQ
Conditions: protein: recombinant; tags: N-terminal GST; dsDNA, one strand shown. In outline:
as §1

For assay [8], the target named is T5, ELF3 (Homo sapiens, UniProt P78545 1-371).
T5 sequence: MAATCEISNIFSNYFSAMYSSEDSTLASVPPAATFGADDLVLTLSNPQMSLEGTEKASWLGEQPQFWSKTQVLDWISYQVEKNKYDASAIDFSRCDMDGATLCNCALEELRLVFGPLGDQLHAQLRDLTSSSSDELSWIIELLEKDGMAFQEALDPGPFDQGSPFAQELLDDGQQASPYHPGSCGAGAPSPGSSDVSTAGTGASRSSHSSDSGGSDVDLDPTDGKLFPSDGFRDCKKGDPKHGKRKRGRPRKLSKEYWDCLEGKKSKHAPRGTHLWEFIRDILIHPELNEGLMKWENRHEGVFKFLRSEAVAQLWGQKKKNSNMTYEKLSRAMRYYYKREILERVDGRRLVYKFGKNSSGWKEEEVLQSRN
The following applies: protein: recombinant; tags: N-terminal GST; dsDNA, one strand shown. In outline:
as §1

In assay [9] the target is CRX (Homo sapiens, UniProt O43186 1-299). The following applies: protein: recombinant; tags: N-terminal GST; dsDNA, one strand shown. In outline:
as §1

For assay [10], the target named is ETV1 (Homo sapiens, UniProt P50549 1-477). Conditions: protein: recombinant; tags: N-terminal GST; dsDNA, one strand shown. In a few lines:
as §1

HSF1, sequence (Q00613 whole entry): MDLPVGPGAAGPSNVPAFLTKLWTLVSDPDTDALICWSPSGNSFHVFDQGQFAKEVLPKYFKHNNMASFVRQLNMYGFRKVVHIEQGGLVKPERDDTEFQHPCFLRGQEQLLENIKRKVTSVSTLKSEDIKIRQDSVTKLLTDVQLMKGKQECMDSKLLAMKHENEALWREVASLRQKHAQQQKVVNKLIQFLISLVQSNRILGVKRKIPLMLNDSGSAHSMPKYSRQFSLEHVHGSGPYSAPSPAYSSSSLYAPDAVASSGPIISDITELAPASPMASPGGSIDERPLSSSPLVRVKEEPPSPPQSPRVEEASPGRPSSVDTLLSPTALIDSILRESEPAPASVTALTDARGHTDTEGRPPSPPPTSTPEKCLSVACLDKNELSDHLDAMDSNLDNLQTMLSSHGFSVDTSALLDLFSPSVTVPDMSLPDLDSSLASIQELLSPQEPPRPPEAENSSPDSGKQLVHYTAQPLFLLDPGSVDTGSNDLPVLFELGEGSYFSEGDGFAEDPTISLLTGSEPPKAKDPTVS
ELF4, sequence (Q99607 whole entry): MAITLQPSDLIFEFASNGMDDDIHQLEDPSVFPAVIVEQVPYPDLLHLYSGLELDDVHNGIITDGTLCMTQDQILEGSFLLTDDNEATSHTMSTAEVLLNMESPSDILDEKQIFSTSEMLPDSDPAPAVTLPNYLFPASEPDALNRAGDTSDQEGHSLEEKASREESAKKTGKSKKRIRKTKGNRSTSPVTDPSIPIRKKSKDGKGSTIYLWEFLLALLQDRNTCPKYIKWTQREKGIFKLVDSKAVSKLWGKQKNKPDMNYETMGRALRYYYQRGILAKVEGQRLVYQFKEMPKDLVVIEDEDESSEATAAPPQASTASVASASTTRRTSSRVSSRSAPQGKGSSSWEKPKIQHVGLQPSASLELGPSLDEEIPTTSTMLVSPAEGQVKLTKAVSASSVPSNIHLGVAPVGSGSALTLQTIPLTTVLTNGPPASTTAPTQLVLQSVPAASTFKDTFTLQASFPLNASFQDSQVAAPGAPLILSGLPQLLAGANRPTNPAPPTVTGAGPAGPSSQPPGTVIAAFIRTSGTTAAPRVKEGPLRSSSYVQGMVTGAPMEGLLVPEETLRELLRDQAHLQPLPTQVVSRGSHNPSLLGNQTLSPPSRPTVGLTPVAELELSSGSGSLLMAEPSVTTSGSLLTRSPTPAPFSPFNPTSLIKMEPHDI
CRX, sequence (O43186 whole entry): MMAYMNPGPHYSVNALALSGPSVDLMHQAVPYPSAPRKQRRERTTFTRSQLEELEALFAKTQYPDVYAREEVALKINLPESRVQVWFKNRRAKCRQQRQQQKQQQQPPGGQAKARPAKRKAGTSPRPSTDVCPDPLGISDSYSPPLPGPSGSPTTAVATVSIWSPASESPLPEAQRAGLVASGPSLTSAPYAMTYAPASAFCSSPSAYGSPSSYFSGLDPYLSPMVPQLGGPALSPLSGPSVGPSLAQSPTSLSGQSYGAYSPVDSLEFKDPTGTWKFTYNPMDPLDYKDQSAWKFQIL
ETV5, sequence (P41161 whole entry): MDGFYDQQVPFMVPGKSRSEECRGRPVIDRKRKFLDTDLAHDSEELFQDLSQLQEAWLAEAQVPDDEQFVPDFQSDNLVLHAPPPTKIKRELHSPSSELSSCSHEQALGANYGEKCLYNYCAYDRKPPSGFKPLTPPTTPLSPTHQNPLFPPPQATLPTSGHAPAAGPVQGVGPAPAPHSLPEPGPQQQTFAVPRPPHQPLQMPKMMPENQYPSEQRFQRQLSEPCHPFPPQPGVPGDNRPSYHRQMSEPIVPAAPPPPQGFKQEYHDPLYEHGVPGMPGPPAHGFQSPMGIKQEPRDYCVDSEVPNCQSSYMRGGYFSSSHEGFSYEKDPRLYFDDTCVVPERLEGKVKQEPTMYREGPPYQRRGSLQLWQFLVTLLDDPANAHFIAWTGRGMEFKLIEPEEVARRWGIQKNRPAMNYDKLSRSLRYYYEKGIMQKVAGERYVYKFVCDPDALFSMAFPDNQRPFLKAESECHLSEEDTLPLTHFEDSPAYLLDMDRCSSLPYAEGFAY
ETV1, sequence (P50549 whole entry): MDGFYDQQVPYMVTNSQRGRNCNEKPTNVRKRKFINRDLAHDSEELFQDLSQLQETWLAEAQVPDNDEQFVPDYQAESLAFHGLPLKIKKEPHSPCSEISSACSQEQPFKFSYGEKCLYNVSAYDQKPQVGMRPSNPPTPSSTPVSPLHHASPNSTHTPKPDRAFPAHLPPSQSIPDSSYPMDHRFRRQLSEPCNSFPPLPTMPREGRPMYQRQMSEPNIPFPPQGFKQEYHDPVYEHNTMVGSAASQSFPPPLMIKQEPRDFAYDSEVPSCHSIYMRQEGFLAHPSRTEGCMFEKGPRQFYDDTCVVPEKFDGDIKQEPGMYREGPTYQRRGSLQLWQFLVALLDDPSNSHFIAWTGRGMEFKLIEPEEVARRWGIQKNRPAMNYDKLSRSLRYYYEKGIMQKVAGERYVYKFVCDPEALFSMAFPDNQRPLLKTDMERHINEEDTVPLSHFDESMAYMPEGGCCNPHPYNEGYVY

In the case of CTTGCA, the binding signal in assay [1] was 1.3 fold enrichment (6-mer frequency, TF over GST control); in assay [2] it was 1.31 fold enrichment (6-mer frequency, TF over GST control); in [3] it was 1.12 fold enrichment (6-mer frequency, TF over GST control); in [4] it was 1.28 fold enrichment (6-mer frequency, TF over GST control); in [5], 1.41 fold enrichment (6-mer frequency, TF over GST control); in [6], 1.4 fold enrichment (6-mer frequency, TF over GST control). For the same sequence, the binding signal was 1.45 fold enrichment (6-mer frequency, TF over GST control) in [7]; 1.3 fold enrichment (6-mer frequency, TF over GST control) in assay [8]; 1.15 fold enrichment (6-mer frequency, TF over GST control) in assay [9]; 1.41 fold enrichment (6-mer frequency, TF over GST control) in [10].
Take CTCAAA: the binding signal in assay [1] was 1.28 fold enrichment (6-mer frequency, TF over GST control); in assay [2], 1.18 fold enrichment (6-mer frequency, TF over GST control); in assay [3], 1.24 fold enrichment (6-mer frequency, TF over GST control); in assay [4] it was 1.2 fold enrichment (6-mer frequency, TF over GST control); in assay [5] it was 1.18 fold enrichment (6-mer frequency, TF over GST control); in assay [6] it was 1.2 fold enrichment (6-mer frequency, TF over GST control). The binding signal in assay [7] was 1.16 fold enrichment (6-mer frequency, TF over GST control); in assay [8], 1.32 fold enrichment (6-mer frequency, TF over GST control); in assay [9], 1.25 fold enrichment (6-mer frequency, TF over GST control); in assay [10], 1.2 fold enrichment (6-mer frequency, TF over GST control).
Take ACTTGT: the binding signal was 1.28 fold enrichment (6-mer frequency, TF over GST control) in assay [1]; 1.21 fold enrichment (6-mer frequency, TF over GST control) in assay [2]; 1.12 fold enrichment (6-mer frequency, TF over GST control) in [3]; 1.08 fold enrichment (6-mer frequency, TF over GST control) in assay [4]; 1.37 fold enrichment (6-mer frequency, TF over GST control) in [5]; 1.36 fold enrichment (6-mer frequency, TF over GST control) in [6]. For the same sequence, the binding signal in [7] is 1.31 fold enrichment (6-mer frequency, TF over GST control); in assay [8] it was 1.16 fold enrichment (6-mer frequency, TF over GST control); in [9], 1.1 fold enrichment (6-mer frequency, TF over GST control); in assay [10] it was 1.29 fold enrichment (6-mer frequency, TF over GST control).
With TTCCTC, the binding signal in assay [1] is 2.13 fold enrichment (6-mer frequency, TF over GST control); in assay [2] it was 2.47 fold enrichment (6-mer frequency, TF over GST control); in assay [3], 1.61 fold enrichment (6-mer frequency, TF over GST control); in assay [4] it was 2.72 fold enrichment (6-mer frequency, TF over GST control); in assay [5], 2.16 fold enrichment (6-mer frequency, TF over GST control); in assay [6], 2.1 fold enrichment (6-mer frequency, TF over GST control). Further, the binding signal in assay [7] is 2.39 fold enrichment (6-mer frequency, TF over GST control); in [8] it was 2.06 fold enrichment (6-mer frequency, TF over GST control); in assay [9] it was 1.43 fold enrichment (6-mer frequency, TF over GST control); in [10] it was 2.27 fold enrichment (6-mer frequency, TF over GST control).
With TCTGGT, the binding signal in assay [1] was 1.12 fold enrichment (6-mer frequency, TF over GST control); in [2] it was 1.28 fold enrichment (6-mer frequency, TF over GST control); in assay [3], 1.8 fold enrichment (6-mer frequency, TF over GST control); in assay [4], 1.38 fold enrichment (6-mer frequency, TF over GST control); in assay [5], 1.28 fold enrichment (6-mer frequency, TF over GST control); in assay [6], 1.17 fold enrichment (6-mer frequency, TF over GST control). In addition, the binding signal in assay [7] was 1.16 fold enrichment (6-mer frequency, TF over GST control); in assay [8], 1.34 fold enrichment (6-mer frequency, TF over GST control); in [9], 1.33 fold enrichment (6-mer frequency, TF over GST control); in assay [10], 1.1 fold enrichment (6-mer frequency, TF over GST control).
In the case of CTAAGC, the binding signal in [1] is 1.05 fold enrichment (6-mer frequency, TF over GST control); in [2], 1.05 fold enrichment (6-mer frequency, TF over GST control); in assay [3], 1.56 fold enrichment (6-mer frequency, TF over GST control); in assay [4], 1.08 fold enrichment (6-mer frequency, TF over GST control); in assay [5], 1.09 fold enrichment (6-mer frequency, TF over GST control); in assay [6] it was 1.16 fold enrichment (6-mer frequency, TF over GST control). Also, the binding signal in assay [7] was 1.17 fold enrichment (6-mer frequency, TF over GST control); in assay [8], 1.12 fold enrichment (6-mer frequency, TF over GST control); in assay [9], 2.45 fold enrichment (6-mer frequency, TF over GST control); in [10], 1.06 fold enrichment (6-mer frequency, TF over GST control).
Regarding TCCATC, the binding signal was 1.21 fold enrichment (6-mer frequency, TF over GST control) in assay [1]; 1.22 fold enrichment (6-mer frequency, TF over GST control) in [2]; 1.16 fold enrichment (6-mer frequency, TF over GST control) in assay [3]; 1.06 fold enrichment (6-mer frequency, TF over GST control) in assay [4]; 1.13 fold enrichment (6-mer frequency, TF over GST control) in assay [5]; 1.26 fold enrichment (6-mer frequency, TF over GST control) in assay [6]. Also, the binding signal in assay [7] is 1.32 fold enrichment (6-mer frequency, TF over GST control); in [8] it was 1.11 fold enrichment (6-mer frequency, TF over GST control); in assay [9], 1.15 fold enrichment (6-mer frequency, TF over GST control); in assay [10], 1.17 fold enrichment (6-mer frequency, TF over GST control).
As to ACTGAA, the binding signal in assay [1] is 1.19 fold enrichment (6-mer frequency, TF over GST control); in assay [2], 1.19 fold enrichment (6-mer frequency, TF over GST control); in assay [3], 1.08 fold enrichment (6-mer frequency, TF over GST control); in [4], 1.31 fold enrichment (6-mer frequency, TF over GST control); in assay [5] it was 1.13 fold enrichment (6-mer frequency, TF over GST control); in [6], 1.16 fold enrichment (6-mer frequency, TF over GST control). Also, the binding signal in assay [7] is 1.05 fold enrichment (6-mer frequency, TF over GST control); in [8], 1.37 fold enrichment (6-mer frequency, TF over GST control); in [9], 1.04 fold enrichment (6-mer frequency, TF over GST control); in [10], 1.19 fold enrichment (6-mer frequency, TF over GST control).
